From ChEMBL document CHEMBL1201862, “PubChem BioAssay data set” (2004)
About 2,100 (0.53%) of roughly 400,000 compounds were called active. Another 14% or so got no clear call; they are omitted. How the calls were made is not given here. For the sample, actives were picked, then their nearest neighbours and some compounds at random.

What follows are compounds tested against Ataxin-2 (Homo sapiens) (UniProt Q99700) (assay: qHTS for Inhibitors of ATXN expression.).
Chain of Ataxin-2 (Homo sapiens) (Q99700 whole entry): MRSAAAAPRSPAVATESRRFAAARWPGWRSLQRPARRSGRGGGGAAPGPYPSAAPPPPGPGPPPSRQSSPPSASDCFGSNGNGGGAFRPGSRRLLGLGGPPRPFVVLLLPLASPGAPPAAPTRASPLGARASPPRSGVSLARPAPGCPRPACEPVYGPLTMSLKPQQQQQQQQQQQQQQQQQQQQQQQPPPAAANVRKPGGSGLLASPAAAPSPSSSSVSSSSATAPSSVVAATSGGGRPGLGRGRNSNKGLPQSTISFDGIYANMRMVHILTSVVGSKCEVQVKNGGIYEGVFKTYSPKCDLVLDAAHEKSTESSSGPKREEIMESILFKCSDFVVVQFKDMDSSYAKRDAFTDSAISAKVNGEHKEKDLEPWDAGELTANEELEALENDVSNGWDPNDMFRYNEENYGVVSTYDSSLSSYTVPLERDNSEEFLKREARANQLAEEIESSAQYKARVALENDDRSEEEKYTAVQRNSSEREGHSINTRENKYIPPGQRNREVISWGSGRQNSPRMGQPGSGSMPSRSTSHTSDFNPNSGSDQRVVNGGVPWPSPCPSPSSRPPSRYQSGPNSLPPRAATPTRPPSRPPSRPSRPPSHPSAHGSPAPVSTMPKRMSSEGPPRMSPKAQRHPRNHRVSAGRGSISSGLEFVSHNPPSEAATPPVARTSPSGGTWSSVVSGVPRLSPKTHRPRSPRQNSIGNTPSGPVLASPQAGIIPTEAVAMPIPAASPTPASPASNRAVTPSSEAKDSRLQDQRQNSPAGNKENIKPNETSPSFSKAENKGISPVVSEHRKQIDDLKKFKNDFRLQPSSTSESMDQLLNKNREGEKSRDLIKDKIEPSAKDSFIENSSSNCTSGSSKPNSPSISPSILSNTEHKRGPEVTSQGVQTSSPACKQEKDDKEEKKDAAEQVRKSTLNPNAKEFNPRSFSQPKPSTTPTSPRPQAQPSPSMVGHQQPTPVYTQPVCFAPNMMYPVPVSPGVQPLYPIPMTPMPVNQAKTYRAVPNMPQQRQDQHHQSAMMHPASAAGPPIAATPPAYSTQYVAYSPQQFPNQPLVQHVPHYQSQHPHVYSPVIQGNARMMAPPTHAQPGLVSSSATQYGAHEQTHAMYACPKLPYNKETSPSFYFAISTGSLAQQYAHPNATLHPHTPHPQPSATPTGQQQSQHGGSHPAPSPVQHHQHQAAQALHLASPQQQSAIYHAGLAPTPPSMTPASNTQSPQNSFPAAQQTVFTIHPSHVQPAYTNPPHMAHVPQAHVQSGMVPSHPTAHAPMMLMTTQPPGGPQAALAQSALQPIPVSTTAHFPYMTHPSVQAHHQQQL
Assay type: functional
For `Cc1ccc(S(=O)(=O)NCCc2cn3nc(C)c(C)nc3n2)cc1C`, the Potency was “inactive”. In the case of `O=C(COc1ccccc1Br)NCCC1=CCCCC1`, the Potency was “inactive”. For `Nc1c(C(=O)N/N=C/c2cccnc2)oc2nc(-c3ccccc3)cc(-c3ccco3)c12`, the Potency was “inactive”. `CCOC(=O)c1c(N=C(S)N2CCOCC2)sc(C)c1C` was tested, and the Potency was “inactive”. In the case of `CCOc1ccc(S(=O)(=O)[N-]c2nc3ccccc3nc2-[n+]2ccc(NC(=O)c3cccs3)cc2)cc1`, the Potency was “inactive”. With `COc1cc(/C=C(\C#N)c2nc3ccccc3[nH]2)ccc1OCc1ccc(F)cc1` the Potency was “inactive”. `O=C(NNc1ccccc1Br)C(O)(c1cccc(C(F)(F)F)c1)c1cccc(C(F)(F)F)c1` was tested, and the Potency was 20 µM (active). `CCCn1/c(=N\C(C)=O)c(C(=O)OCC)cc2c(=O)n3ccccc3nc21` was tested, and the Potency was “inactive”. In the case of `CCOC(=O)C1CCCN(CCC(=O)Nc2cc(C)ccc2C)C1` (stereo not given), the Potency was “inactive”. For `O=C(C1CCCCC1)N1CCC(O)(c2ccc(Cl)cc2)CC1`, the Potency was “inactive”. For `C=CCN1CCN(C(=O)CSc2ccccc2)CC1`, the Potency was “inactive”. `CC(=O)O[C@@H]1C[C@H]2C(C)(C)C(=O)C=C[C@]2(C)[C@H]2CC[C@@]3(C)[C@H](c4ccoc4)OC(=O)[C@H]4O[C@]43[C@@]21C` was tested, and the Potency was 31.6 µM (active). For `N#Cc1cc2c(=O)n3ccccc3nc2n(CCCN2CCOCC2)c1=O`, the Potency was “inactive”. `COc1ccc(C(=O)Nc2nc3n(n2)C(c2ccccc2)C=C(c2ccccc2)N3)cc1` (stereo not given) was tested, and the Potency was “inactive”. `CC(C)=CCC/C(C)=C/CNC(=O)C[C@H]1C[C@H](C(=O)N2CCOCC2)[C@@]2(CCC3CCCC3)c3[nH]c4cc(CCC(=O)N(C)C)ccc4c3CCN2C1=O` was tested, and the Potency was 35.5 µM (active). For `Cc1ccc(O)c(Nc2c3ccccc3nc3ccccc23)c1`, the Potency was “inactive”. With `CN(c1ccccc1)S(=O)(=O)c1ccc(Cl)c(C(=O)Nc2nn[nH]n2)c1` the Potency was “inactive”. `COc1cccc(C(=O)Nc2ccc3[nH]c(O)nc3c2)c1OC` was tested, and the Potency was “inactive”. In the case of `Cc1ccc(S(=O)(=O)c2cc3cc(Br)ccc3oc2=O)cc1`, the Potency was “inactive”. With `O=C(C1CCCCC1)N1C[C@@H](n2cc(-c3ccc(F)cc3)nn2)[C@H](O)C[C@@H]1c1ccc(Cl)cc1` the Potency was 22.4 µM (active). `Cc1cccc2c(=O)n(C(=O)c3ccccc3)c(N)nc12` was tested, and the Potency was “inactive”. `Cc1nc2ccc(S(=O)(=O)Nc3ccc(-c4nc5cccnc5s4)cc3)cc2s1` was tested, and the Potency was “inactive”. For `COc1ccc(OC)c(NC(=O)CCN2CCN(C/C=C/c3ccccc3)CC2)c1`, the Potency was “inactive”. In the case of `CCOc1ccccc1C(=O)NC(C(=O)NCc1ccc(F)cc1)C(C)C` (stereo not given), the Potency was “inactive”. In the case of `O=C1OCCN1C(=O)[C@H]1[C@H](c2ccc(Cl)cc2)C(c2ccc(F)cc2)=NN1c1ccccc1`, the Potency was “inactive”. In the case of `O=c1nc2ccc(Cl)cn2c2ccc(S(=O)(=O)N3CCOCC3)cc12`, the Potency was “inactive”. For `Cc1ccc(NC(=O)/C(C#N)=C/c2cn(CC(=O)NCc3ccco3)c3ccccc23)cc1C`, the Potency was “inactive”. For `O=C(NC(=S)N1CCN(c2ccc(Cl)cc2[N+](=O)[O-])CC1)c1cccs1`, the Potency was 17.8 µM (active). `Cc1nonc1CC(=O)N1CCCC(C(=O)c2ccc(Cl)cc2)C1` (stereo not given) was tested, and the Potency was “inactive”. `C=C(C)CSc1cc(C)c(C#N)c2nc3ccccc3n12` was tested, and the Potency was “inactive”. `N#C/C(=C\c1cccnc1)c1nc2c(s1)CCCC2` was tested, and the Potency was “inactive”. `CC1CCN(C(=O)CCC(=O)Nc2nnc(C(F)(F)F)s2)CC1` was tested, and the Potency was “inactive”. In the case of `CC(O)CNc1nc(NCc2ccccc2)c2cnn(C)c2n1` (stereo not given), the Potency was “inactive”. In the case of `COc1cc(/C=C2\CC/C(=C\c3cc(OC)c(O)c(OC)c3)C2=O)cc(OC)c1O`, the Potency was 28.2 µM (active). For `O=C1C(Br)=C(c2ccccc2)C(c2ccccc2)=C1c1ccccc1`, the Potency was 39.8 µM (active). `CC(=O)c1c(C)[nH]c(C(=O)OCC(=O)c2ccc3c(c2)NC(=O)CO3)c1C` was tested, and the Potency was “inactive”. For `NC(=O)C1(N2CCCCC2)CCN(C(=O)c2cc(COc3c(F)cccc3F)on2)CC1`, the Potency was “inactive”. In the case of `CCN(CC)Cc1cc(O)c(CN(CC)CC)cc1O`, the Potency was “inactive”. `COc1cc2oc(=O)cc(-c3ccc(-c4ccc(N(C)C)cc4)cc3)c2c(OC)c1OC` was tested, and the Potency was “inactive”. With `Cc1ccn2c(Nc3ccc(C(C)C)cc3)c(-c3cccnc3)nc2c1` the Potency was 39.8 µM (active). For `Nc1ccc(-c2cc3ccccc3oc2=O)cc1`, the Potency was “inactive”. `CS(=O)(=O)c1ccc(C(=O)NCCN2C(=O)S/C(=C\c3cccnc3)C2=O)cc1[N+](=O)[O-]` was tested, and the Potency was 11.2 µM (active). With `CCOc1cc(/C=C2/C(=N)N3N=C(CC(=O)N4CCCC4)SC3=NC2=O)ccc1O` the Potency was “inactive”. `COC1=CC(=O)C(C2CC(=O)c3c(O)cc(O)cc3O2)=CC1=O` (stereo not given) was tested, and the Potency was 33.6 µM (active). `COc1ccc(NC(=O)c2cc3ccccc3cc2O)cc1` was tested, and the Potency was “inactive”. For `CCOc1ccccc1-n1c(N)c(C(=O)OC)c2nc3ccccc3nc21`, the Potency was “inactive”. In the case of `CCOC(=O)c1c(C)n(O)c2ccc(Cl)cc2c1=O`, the Potency was “inactive”. `COc1ccc(-c2nc3ccc(C)cn3c2Cc2cccc(F)c2)cc1OC` was tested, and the Potency was 39.8 µM (active). For `CCN1C(=O)c2ccc(C(=O)Nc3cccc(C(=O)O)c3)cc2C1=O`, the Potency was “inactive”. In the case of `COc1ccccc1NC(=O)Nc1nc(C(N)Cc2ccc(C(F)(F)F)cc2)cs1` (stereo not given), the Potency was 39.8 µM (active). In the case of `COc1ccc(C2C3=C(CCCC3=O)N(CC(=O)O)C3=C2C(=O)CCC3)cc1`, the Potency was “inactive”. For `CCOc1ccccc1/N=c1\oc2cc(O)ccc2cc1C(=O)NCC1CCCO1` (stereo not given), the Potency was “inactive”. `CSc1ccccc1NC(=O)c1cc(CC(C)C)on1` was tested, and the Potency was “inactive”. In the case of `COc1ccc(-n2c(=O)c3ccccc3n(CC(=O)Nc3cccc(OC)c3)c2=O)cc1`, the Potency was 39.8 µM (active). In the case of `CCN1CCN(c2ccc(S(=O)(=O)N3CCCCC3)cc2NC(=O)c2ccc([N+](=O)[O-])o2)CC1`, the Potency was 28.2 µM (active). `Cc1ccc(S(=O)(=O)N(C)c2ccc(OC(=O)c3cccs3)cc2)cc1C` was tested, and the Potency was “inactive”. With `COc1ccccc1-n1nnnc1S(=O)(=O)Cc1ccc(Cl)cc1` the Potency was 25.1 µM (active). For `C[C@]12c3[nH]c4ccc(Cl)cc4c3CCN1C(=O)[C@@H](CC(=O)NCc1cccc(C(F)(F)F)c1)C[C@@H]2C(=O)N1CCCCC1`, the Potency was 35.5 µM (active). With `CC(C)=CC(=O)Nc1cccc(S(=O)(=O)NC2=NCCCCC2)c1` the Potency was “inactive”. For `Cc1ccc(-n2cc(CNCCCN3CCCC3=O)c(-c3ccc(F)cc3)n2)cc1`, the Potency was 25.1 µM (active). `NC(=O)c1cc(S(=O)(=O)N2CCCCC2)cs1` was tested, and the Potency was “inactive”. In the case of `C/C(=N\NC(=O)CC#N)c1cc2ccc(O)cc2oc1=O`, the Potency was “inactive”. In the case of `Cc1cccc2nc(CSc3nc4nncc-4c(O)n3-c3cccc(Cl)c3)cc(=O)n12`, the Potency was 35.5 µM (active). `COc1ccc(OC)c(S(=O)(=O)Nc2ccc(O)c3ccccc23)c1` was tested, and the Potency was 28.2 µM (active). In the case of `CC(=O)Nc1sc(/C(C#N)=C\c2cccc(Cl)c2)nc1-c1ccc(C)cc1`, the Potency was “inactive”.
